Vif-APOBEC3G blk = qHTS for Inhibitors of Vif-A3G Interactions: qHTS; DNA dC->dU-editing enzyme APOBEC-3G (Homo sapiens), Q9HC16; HeLa A3G-eYFP + Vif (tagged APOBEC3G with the HIV-1 protein that degrades it), YFP fluorescence, overnight; Potency, µM (top dose mostly 46.1 µM), most hits filed as inhibitors; actives 0.076% (n = 410,000); note: nearly all actives have a fitted effect of over 60% in size
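Read-out is eYFP fluorescence (Ex 488/Em 500-530) from Vif-expressing HeLa A3G-eYFP cells; more signal means A3G escaped Vif-mediated degradation. Cells plated overnight, compound pinned in, incubated overnight at 37 deg C.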
Vif-A3F inh = qHTS for Inhibitors of Vif-A3F Interactions: qHTS; Potency, µM (highest dose often 46.1 µM); AID 602313, 2012; actives 0.2% (n = 390,000); HeLa A3F-eYFP + Vif (tagged APOBEC3F with the HIV-1 protein that degrades it), YFP fluorescence increase; note: nearly all actives have a fitted effect of over 65% in size
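HeLa cells stably expressing A3F-eYFP plus Vif, plated and incubated overnight at 37 deg C, then exposed to compounds overnight at 37 deg C. Blocked degradation read as raised yellow fluorescence (Ex 488/Em 500-530).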
PTHR1 ag = qHTS for PTHR1 Agonists: Primary Screen; Parathyroid hormone/parathyroid hormone-related peptide receptor (Homo sapiens), Q03431; HEK293 GP2 PTHR1 cells, GloSensor cAMP luminescence, 1 h; Potency, µM (series often up to 115 µM), hits mostly activators; actives 0.075% (n = 410,000); AID 743266, 2014; note: nearly all actives have a fitted effect of over 55% in size
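HEK-293-derived GP2 cells expressing PTHR1 and a GloSensor cAMP reporter, 3,000/well, plated overnight, given luciferin plus IBMX (each 0.5 mM as added) for 1 h at 37 °C, then compound for 1 h at 37 °C. Luminescence was read after 15 min at room temperature.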
PINK1 expr mod = A Quantitative High throughput Screen to Identify Chemical Modulators of PINK1 Expression | PINK1 immunofluorescence, high-content cytometry, 24 h | Potency, µM (doses to about 76.6 µM), most hits filed as activators | actives 0.2% (n = 410,000) | AID 624263, 2012; active = well fitted activation curve with a large enough effect; inconclusive = small, poorly fitted or top-dose-only effect; cell line not stated here; note: nearly all actives have a fitted effect of over 65% in size
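Compound titrations (5 concentrations, 24 h) on a stable cell line; DMSO and CCCP controls. Endpoint: fixed-cell PINK1 immunofluorescence with mitochondrial, cell and nuclear markers, scanned by microplate cytometer.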
mIDH1 inhibitor = qHTS for Inhibitors of mutant isocitrate dehydrogenase 1 (IDH1): qHTS; actives 0.093% (n = 390,000); Potency, µM (highest dose often 76.6 µM), most hits filed as inhibitors; IDH1-R132H enzyme, NADPH consumption, diaphorase/resazurin fluorescence; Isocitrate dehydrogenase [NADP] cytoplasmic (Homo sapiens), O75874; note: nearly all actives have a fitted effect of over 65% in size
Target sequence (O75874 whole entry R132H, stated change not applied): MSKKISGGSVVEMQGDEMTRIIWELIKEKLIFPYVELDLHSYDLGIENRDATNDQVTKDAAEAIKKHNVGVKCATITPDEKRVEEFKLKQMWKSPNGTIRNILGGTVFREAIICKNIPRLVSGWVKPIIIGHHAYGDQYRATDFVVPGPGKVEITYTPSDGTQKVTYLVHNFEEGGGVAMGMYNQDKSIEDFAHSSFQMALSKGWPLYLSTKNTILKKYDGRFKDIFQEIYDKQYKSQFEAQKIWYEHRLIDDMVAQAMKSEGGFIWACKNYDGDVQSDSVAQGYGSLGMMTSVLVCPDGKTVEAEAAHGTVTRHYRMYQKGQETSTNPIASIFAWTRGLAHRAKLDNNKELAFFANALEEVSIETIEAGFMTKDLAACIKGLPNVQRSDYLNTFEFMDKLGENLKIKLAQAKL
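IDH1-R132H (0.5 ug/mL dispensed) in pH 7.5 Tris buffer was preincubated 30 min with compound, then given a substrate mix of 0.016 mM NADPH and 2 mM alpha-KG for 80 min at room temperature; remaining NADPH was read by diaphorase/resazurin fluorescence.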
LDHA block = qHTS assay for inhibitors of human lactate dehydrogenase; actives 0.15% (n = 480,000); purified LDHA, NADH/diaphorase-resazurin fluorescence; active compounds read low; activity change, % (values are at about 110 or 230 µM); L-lactate dehydrogenase A chain (Homo sapiens), P00338; in the data active = activity change below about -30%; inconclusive = mostly about -25% to -30%
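Remaining NADH was detected by diaphorase (0.133 mg/mL) converting 37 µM resazurin to fluorescent resorufin, read at 0 and 20 minutes. The preceding 5-minute room-temperature reaction used 2 nM LDHA, 0.2 mM sodium pyruvate and 0.06 mM NADH at pH 7.4.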
Numbers stand for hits; 0 = inactive; ? = inconclusive; - = not tested or not shown; ! = a repeat was not active. This is a sample that favours compounds with a hit; in the whole collection about 0.59% have one here. Unless noted, calls come from the whole dose curve; as a rule, active = well fitted curve in the direction sought with a large enough effect; inconclusive = small, poorly fitted or top-dose-only effect, or another doubt; inactive = no such curve, though single readings can be large; an effect the other way counts as inactive or inconclusive.

SMILES	Vif-APOBEC3G blk	Vif-A3F inh	PTHR1 ag	PINK1 expr mod	mIDH1 inhibitor	LDHA block
N#C/C(=C\c1ccc(N2CCCCC2)o1)C(=O)Nc1cccc(Br)c1	0	0	0	6.31µM	0	0
COc1cccc(-c2ccc(-c3noc(-c4cccs4)n3)c(OC)n2)c1	0	0	0	0	0	-38
Cc1cc(C(F)(F)F)c(C#N)c(SCC(=O)Nc2nc3ccccc3s2)n1	?	22µM	0	?	0	0
O=C1c2cc(Br)ccc2N(Cc2ccc(Br)cc2)S(=O)(=O)C1c1cc(Cl)c(Cl)cc1[N+](=O)[O-] (stereo not drawn)	0	0	0	?	0	-43
O=C(O)c1cccc(-n2cccc2/C=C2/NC(=O)N(c3cccc(Cl)c3)C2=O)c1	0	0	0	0	0	-30!
Cc1onc(-c2c(F)cccc2Cl)c1C(=O)Nc1nnc(C(F)(F)F)s1	0	0	0	16µM	0	0
CCCc1c(CC)c(=N)c2ccccc2n1C	0	0	0	0	0	-45
Cc1cc(C(F)(F)F)c2c(N)c(C(=O)Nc3cc(C)on3)sc2n1	0	11µM	0	22µM	0	0
CCOc1ccc(-c2cc(C(F)(F)F)c(C#N)c(SCC(=O)Nc3ccccc3)n2)cc1	13µM	?	0	0	0	0
Cc1ccc(SCCN2CCN(Cc3ccccc3)CC2)cc1	0	0	0	0	0	-31
O=C(NC1CCCC1)C(c1ccc(O)cc1)N(CC1CCCO1)C(=O)C1COc2ccccc2O1 (stereo not drawn)	0	0	0	0	0	0
CCN(CC)C(=O)c1sc2c(c1C)c(=O)n(CCc1ccccc1)c(=O)n2Cc1ccc(F)cc1Cl	0	0	0	0	0	0
CC(C)=CCC/C(C)=C/CNC(=O)C[C@H]1C[C@H](C(=O)N2CCOCC2)[C@@]2(C)c3[nH]c4cc(CCC(=O)N(C)C)ccc4c3CCN2C1=O	0	0	0	?	0	0
O=[N+]([O-])c1ccc(Nc2ccccc2Cl)c2nonc12	-	-	-	-	-	0
COc1cc([C@@H]2[C@H]3CN(C)CC=C3C(C#N)=C(N)C2(C#N)C#N)cc2c1OCO2	0	0	?	18µM	0	0
C=Cc1ccc(CN2C(=O)N(c3ccc(C)cc3)S(=O)(=O)c3ccccc32)cc1	-	-	-	-	-	0
C#CCOCCOCCOCCNc1nc(N2CCN(C(=O)CCCCCCCCCCNC(=O)Cn3cc(C[C@@H](C)O)nn3)CC2)nc(N2CCN(C(=O)CCCCCCCCCCNC(=O)[C@H](CCCCN)n3cc(C[C@@H](C)CC)nn3)CC2)n1	?	0	18µM	0	0	0
CC12CCC(C(=O)Nc3ccccc3)(CC1=O)C2(C)C (stereo not drawn)	-	-	-	-	-	0
C[n+]1c2n(c3ccccc31)N=C(c1ccc(-c3ccccc3)cc1)CS2	0	0	0	13µM	0	0
COc1ccc(C2C(C(C)=O)=C(O)C(=O)N2c2ccc(C)cc2)c(OC)c1 (stereo not drawn)	-	-	-	-	-	0
Cc1cccc(/N=C/c2sc3ccccc3c2O)n1	0	?	0	45µM	0	0
CCN(CC)CCN(C(=O)c1ccc2c(c1)CCCC2)c1nc2c(C)cccc2s1	0	0	0	44.7µM	0	0
NS(=O)(=O)c1ccc(NC(=S)Nc2ccc(S(=O)(=O)N3CCCC3)cc2)cc1	0	0	0	0	0	0
O=C1NC(=S)S/C1=C\c1cc(Cl)ccc1Cl	0	0	0	?	0	-31
Cc1[nH]c2ccc(C(=O)NCCCN3CCCCC3)cc2c1C	0	0	18µM!	0	0	0
SMILES	Vif-APOBEC3G blk	Vif-A3F inh	PTHR1 ag	PINK1 expr mod	mIDH1 inhibitor	LDHA block
CCc1c(C)nc2ncnn2c1N1CCC(C(=O)Nc2ccc(C)cc2)CC1	0	0	?	?	0	0
Cc1cc2ccccn2c1C(=O)c1ccc([N+](=O)[O-])o1	?	11µM	0	?	0	0
O=C(Nc1ccc(Cl)cc1)Nc1nnc(CSCc2ccccc2Cl)s1	0	0	0	40µM	0	0
Cc1cc(/C=C2\SC(=S)NC2=O)c(C)[nH]1	?	?	0	0	0	0
Cc1ccc(CNC2CCc3ccccc32)cc1 (stereo not drawn)	-	-	-	-	-	0
O=C(O)c1ccc(Cl)c(S(=O)(=O)N(Cc2ccccc2)c2ccccc2)c1	0	0	0	0	?	0
C=CCc1ccccc1OCc1nc2ccc(C)cc2[nH]1	-	-	0	40µM	-	0
Cc1cc2ccccn2c1C(=O)c1cccc([N+](=O)[O-])c1	0	0	0	0	0	0
Cc1cccc(N(C(=O)CCC(=O)Nc2cc(C)on2)C(C(=O)NC2CCCC2)c2cccnc2)c1 (stereo not drawn)	0	0	0	0	0	0
Cc1ccc(N(C(=O)C(F)(F)F)C(C(=O)NC2CCCCC2)c2cccs2)cc1C (stereo not drawn)	0	0	0	?	0	0
COc1ccc(CCN(C)Cc2ccc(OCc3ccccc3)c(OC)c2)cc1OC	0	0	0	0	0	-32
Cc1ccc(-n2ccc(=O)c(C(=O)Nc3ccc(S(=O)(=O)Nc4onc(C)c4C)cc3)n2)cc1	0	0	?	0	0	-62
CCC(C(=O)Nc1cccc2ccccc12)n1cnc2c1c(=O)n(C)c(=O)n2C (stereo not drawn)	-	-	-	-	-	0
CCOc1ccc(NC(=O)CSc2nc(-c3ccc(F)cc3)cc(C(F)(F)F)c2C#N)cc1	0	0	0	0	0	0
COc1ccc(S(=O)(=O)N2CCN(Cc3ncc(-c4ccc(F)cc4)o3)CC2)cc1OC	-	-	-	-	-	0
CCOc1ccc(N(C)c2ccc(/C=C3/SC(=S)NC3=O)cc2)cc1	?	?	0	0	0	0
COc1ccc2[nH]c(=O)c(-c3noc(-c4cccs4)n3)cc2c1	-	-	-	-	-	-38
O=C(N/N=C/c1cnc(N2CCCCC2)s1)c1ccc(Cl)cc1	0	0	0	28µM	0	0
COc1ccc(-c2ccc(-c3noc(-c4cc(OC)cc(OC)c4)n3)c(OC)n2)cc1	0	0	0	0	0	0
CN1/C(=C\C(=O)C[n+]2ccc3ccccc3c2)C(C)(C)c2ccccc21	0	?	0	45µM	0	0
CC(/C=C1\SC(=S)N(CCC(=O)Nc2nc(C)cs2)C1=O)=C\c1ccccc1	0	0	0	40µM	0	0
CC1=C(C(=O)N(C(C)C)C(C)C)CC(CC(=O)NC2CCCCC2)C(=O)N1Cc1ccccc1 (stereo not drawn)	0	0	0	0	0	-34
Cc1nccn1Cc1cccc2ccccc12	0	0	0	0	0	0
